Data as given in ChEMBL document CHEMBL3433997, “St. Jude Leishmania screening dataset” (2016).

Experiments:
Assay type in all cases: functional
[1] = molecular target: Solute carrier family 2, facilitated glucose transporter member 1 (Homo sapiens) (UniProt P11166); experiment: ST_JUDE_LEISH: Cytotoxicity at 2uM final concentration against transgenic Leishmania Mexicana promastigotes LmGLUT1 that are glucose transport deficient and complemented with the human glucose transporter GLUT1. Activity is measured by DNA content using SYBR green in vitro
Sequence of Solute carrier family 2, facilitated glucose transporter member 1 (Homo sapiens) (P11166 whole entry): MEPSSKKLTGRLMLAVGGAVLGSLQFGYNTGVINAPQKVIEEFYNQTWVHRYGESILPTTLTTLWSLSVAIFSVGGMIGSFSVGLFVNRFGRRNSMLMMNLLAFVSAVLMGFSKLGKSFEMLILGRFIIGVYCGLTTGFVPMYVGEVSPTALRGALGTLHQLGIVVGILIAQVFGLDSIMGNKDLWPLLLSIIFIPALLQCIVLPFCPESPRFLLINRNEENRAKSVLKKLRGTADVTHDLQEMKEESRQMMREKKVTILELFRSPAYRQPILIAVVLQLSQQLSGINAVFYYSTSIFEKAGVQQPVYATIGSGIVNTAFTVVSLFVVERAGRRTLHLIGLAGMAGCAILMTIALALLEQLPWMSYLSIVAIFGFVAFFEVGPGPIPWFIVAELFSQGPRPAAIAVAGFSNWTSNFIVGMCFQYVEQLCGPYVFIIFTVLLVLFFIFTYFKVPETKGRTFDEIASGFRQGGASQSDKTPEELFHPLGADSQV

[2] = molecular target: Hexose transporter 1 (Plasmodium falciparum) (UniProt O97467); experiment: ST_JUDE_LEISH: Cytotoxicity at 2uM final concentration against transgenic Leishmania Mexicana promastigotes LmPfHT that are glucose transport deficient and complemented with the Plasmodium falciparum hexose transporter. Activity is measured by DNA content using SYBR green in vitro
[3] = molecular target: Glucose transporter (Leishmania mexicana) (UniProt O61059); experiment: ST_JUDE_LEISH: Cytotoxicity at 2uM final concentration against transgenic Leishmania Mexicana promastigotes LmGT2 that are glucose transport deficient and complemented with the L. Mexicana glucose transporter 2. Activity is measured by DNA content using SYBR green in vitro

Structure (SMILES)	inhibition [1]	inhibition [2]	inhibition [3]
CN1CCN(c2cc(-c3ccncc3)nc(-c3cccnc3)n2)CC1	5.17%	3.27%	3%
CCOC(=O)c1ccc(NC(=O)Nc2ccc(-c3cccc(-c4nc5ccccc5[nH]4)c3)cc2)cc1	6.03%	4.66%	1.68%
Cc1[nH]c(C)c(-c2ccc(OCc3ccc(F)cc3)cc2)c(=O)c1Cl	-0.65%	-0.27%	-1.77%
CC(C)[C@H](NC(=O)c1ccc(O)c(-c2ccc(Cl)c(Cl)c2)c1)C(=O)NCCN1CCOCC1	2.3%	4.31%	4.06%
Cc1nc2nc(N)nc(N)c2c(C)c1Cc1ccccc1I	9.13%	8.12%	6.31%
N#Cc1ccc(N/C(=N\c2ccc(-c3ccccc3)cc2)NC2CCCc3ccccc32)c(O)c1 (centres undefined)	-1.53%	0.81%	-0.07%
COc1cc2ncnc(Nc3ccc(OCc4ccccc4Br)c(Cl)c3)c2cc1OC	-3.06%	1.28%	6.38%
Cn1cncc1C(=O)Nc1ccc(-c2cccc(-c3nc4cc(C(F)(F)F)ccc4[nH]3)c2)cc1	1.53%	1.11%	2.32%
O=C(Nc1ccnc2ccccc12)NC1CCN(Cc2ccccc2)CC1	3.42%	3.28%	3.89%
Cc1cc(C(=O)Nc2ccc(C)c(-c3nc(N(C(=O)c4ccc(F)c(C)c4)C4CCNCC4)nc4c3ccc(=O)n4-c3c(F)cccc3F)c2)ccc1F	1.66%	0.07%	0.59%
COc1cc2c(cc1OC)C(c1ccc(Br)cc1)CN(C)CC2 (centres undefined)	1.39%	4.21%	4.35%
CCc1ccc(CNCC(CCNc2cc(=O)c3ccccc3[nH]2)NCc2cc(Br)cc(Br)c2)o1 (centres undefined)	-1.12%	1.71%	-0.33%
O=C(Nc1ccc(-c2cccc(-c3nc4cc(C(F)(F)F)ccc4[nH]3)c2)cc1)c1csnn1	16.1%	23.4%	14.2%
CC(C)C[C@@H](/C=N/N1CCOC1=O)NC(=O)[C@H](CC(C)C)NC(=O)c1ccc(OCCN2CCOCC2)cc1	1.39%	6.46%	3.93%
N=C(NCCCc1ccccc1)c1cccc(C(=N)NCCCc2ccccc2)n1	-0.39%	-1.1%	-0.17%
O=C(CN(c1cccc(C(F)(F)F)c1)S(=O)(=O)c1ccc(Cl)cc1)NCCC(c1ccccc1)c1ccccc1	-0.18%	-0.47%	-2.89%
CCOC(=O)CN1Cc2cc(NCc3ccc4ccc5nc(C)[nH]c(=O)c5c4c3)ccc2C1=O	0.55%	1.98%	-0.88%

Structure (SMILES)	inhibition [1]	inhibition [2]	inhibition [3]
Cc1ccc(Nc2nc(N/N=C/c3cccc(O)c3)nc(Nc3ccc([N+](=O)[O-])cc3)n2)cc1C	3.08%	3.36%	2.77%
CCc1c(C)nc(-n2nc(C)cc2NC(=O)CC(c2ccccc2)c2ccccc2)[nH]c1=O	-2.32%	-2.23%	-4.35%
COc1ccc(CCNCCCCCCNCCc2ccc(Cl)c3ccccc23)cc1OC	0.11%	0.21%	2.66%
Cn1nc(-c2ccc(CNC3CCc4ccccc43)cc2)c2cnc(NCCCN3CCCC3)nc21 (centres undefined)	7.46%	13.8%	8.91%
O=c1[nH]c2ccc(Nc3nccc(NCCc4ccccc4)n3)cc2[nH]1	1.91%	4.94%	5.12%
Clc1ccc(CNc2nc(NCCc3c[nH]cn3)nc(N3CCCC4CCCCC43)n2)cc1 (centres undefined)	3.99%	4.86%	3.89%
CN1CCC(C(=O)Nc2cccc(-c3ccc(-c4nc5ccccc5[nH]4)cc3)c2)CC1	-0.41%	1.25%	1.04%
Cc1ccccc1CCNC(=O)c1cnc(N2CCN(c3ccncc3)CC2)c(Cl)c1	79%	81.9%	84.2%
O=C(NC1CCN(Cc2ccccc2)CC1)c1ccc(-c2nc3cc(Cl)c(Cl)cc3[nH]2)c(F)c1	10.3%	9.26%	9.86%
Cc1cccc2c(C(=O)NC3CCN(Cc4ccccc4)CC3)cc(-c3cccnc3)nc12	1.6%	1.08%	-0.31%
CN(C)S(=O)(=O)n1ccc2c3c(N)nc(N)nc3ccc21	44.3%	46.3%	29.3%
CCc1nonc1NC(=O)c1oc2c(C)c(C)ccc2c1C	7.09%	5.3%	7.88%
CC(C)n1cc2c(ccc3nc(N)nc(N)c32)n1	7.23%	17.1%	5.96%
COc1ccc2nccc(N3CCC(SCCNCc4ccc5c(n4)NC(=O)CS5)C3)c2n1 (centres undefined)	-1.38%	-0.72%	0.51%
N#Cc1ccc2c(c1)CCN(CCCn1c(-c3ccc4ccccc4c3)nc3ccncc31)CC2	15.1%	16.1%	10.4%
CC(=O)c1ccc2c(c1)C(NC(=O)c1cccc(Cl)c1Cl)C(CO)C(C)(C)O2 (centres undefined)	1.76%	3.84%	-1.69%
